The record followed here is the OligoGym collection.
Also: reference of the scale not given here.

One experiment addresses TXNDC17. Nature of the experiment: pooled miR-30 sensor sort-seq; sequence = guide strand. The following applies: shRNA.
Consider ATTGATACTAGAACAAATCAGG, for which the sensor-assay potency score (higher = more potent) was -0.62.

Regarding TAGATGAACACACATCCTTCAC, the sensor-assay potency score (higher = more potent) is -0.655.

With TTTTCTGAAGTCATTATTTGGA, the sensor-assay potency score (higher = more potent) was -0.354.

Take AAGACACTCAGATTCTACCAGT: the sensor-assay potency score (higher = more potent) is -0.12.

For TTACTTTCAAGTTTTTTCTGAA, the sensor-assay potency score (higher = more potent) is 0.123.

Take TTTCTGAAGTCATTATTTGGAT: the sensor-assay potency score (higher = more potent) is -0.595.

Turning to TTTTTCTGAAGTCATTATTTGG, the sensor-assay potency score (higher = more potent) is -1.37.

TAAGTAGTGTAGGCACTGCTGT: the sensor-assay potency score (higher = more potent) is -0.733.

For the sequence AGTAGATGAACACACATCCTTC, the sensor-assay potency score (higher = more potent) was -1.77.

For TTCTGAAGTCATTATTTGGATC, the sensor-assay potency score (higher = more potent) was -0.868.

On to TTAAGTAGTGTAGGCACTGCTG, for which the sensor-assay potency score (higher = more potent) was -0.868.

The target of another experiment is TXNDC2. The experiment is described as above. The following applies: shRNA.
Regarding TTCCAAGAACTCTAGGGCCAGG, the sensor-assay potency score (higher = more potent) was -1.16.

Consider TTTCCAAGAACTCTAGGGCCAG, for which the sensor-assay potency score (higher = more potent) was -0.912.

With TTGGGGATGTCAATCTCCTTGG, the sensor-assay potency score (higher = more potent) was -0.981.

As to TTTTATAAAACTGAAAGGTTGG, the sensor-assay potency score (higher = more potent) was -0.0568.

Consider TCTTCTGAGGACTTGGGGCTGT, for which the sensor-assay potency score (higher = more potent) is -0.284.

Turning to AAGAATGGTCTGATGGTCCTGC, the sensor-assay potency score (higher = more potent) was 0.56.

In the case of TTCTTCTGAGGACTTGGGGAGG, the sensor-assay potency score (higher = more potent) was -1.18.

On to TTCTTCTTCAGGCTTTAGGATG, for which the sensor-assay potency score (higher = more potent) was -1.62.

For TTTTTTATAAAACTGAAAGGTT, the sensor-assay potency score (higher = more potent) was -0.527.

As for TTTTTCTGAGGACTTGGGGAGG, the sensor-assay potency score (higher = more potent) is -1.18.

On to TAGGATGTCACCCTCCTTGGAT, for which the sensor-assay potency score (higher = more potent) was -0.739.

With TCTTCTAGGGACTTGGGGCTGT, the sensor-assay potency score (higher = more potent) is -0.62.

The target of the next experiment is UBA1. The experiment is described as above. The following applies: shRNA.
Sequence TATAGTACTGGTGACGTGGTGC had a sensor-assay potency score (higher = more potent) of 0.491.

Regarding TTCTCTTGCAGGTCTGAGCCAA, the sensor-assay potency score (higher = more potent) is -0.695.

Consider TTGGTGAGCACCACCACCTGGA, for which the sensor-assay potency score (higher = more potent) was determined as 0.0519.

Consider TTTAACTTCGTGACATCCCAGG, for which the sensor-assay potency score (higher = more potent) is -0.746.

Turning to TATGTCTGCTTCACTGCCGTTC, the sensor-assay potency score (higher = more potent) is -0.544.

On to TTGACATCAAAGGTGAGCGGGT, for which the sensor-assay potency score (higher = more potent) is -0.267.

Take TTAGGTACTTTGACCTGACTGA: the sensor-assay potency score (higher = more potent) is -0.00997.

TTCTTGAGCAGCTCACAGCCAA: the sensor-assay potency score (higher = more potent) was -0.992.

On to ATTCTTGTAGGAGTCAAGCTGT, for which the sensor-assay potency score (higher = more potent) stood at 0.0651.

Regarding TTCTTAGGTACTTTGACCTGAC, the sensor-assay potency score (higher = more potent) was 0.097.

For the sequence TTCCGGTAGTAGACACAGCGGC, the sensor-assay potency score (higher = more potent) was -0.978.

Regarding TACTTTGACCTGACTGACGATG, the sensor-assay potency score (higher = more potent) is -0.507.

For a further experiment, the target named is UBA3. Described as above. The note with it: shRNA.
Sequence TAGATAATCCAAAACCTCCTGT registered a sensor-assay potency score (higher = more potent) of 0.333.

As to TTCTTGTCCATCAACAAGCCCC, the sensor-assay potency score (higher = more potent) is -0.667.

For the sequence TTGAATAGTACAGTCTGTGGGG, the sensor-assay potency score (higher = more potent) is 0.37.

In the case of TAGAACTTTACATGTATCTAAC, the sensor-assay potency score (higher = more potent) is -0.95.
